Experiment [1] is described as follows: CEETOX_H295R_PROG: CeeTox H295R High-throughput Steroidogenesis Assay for Progesterone (PROG) (AID 2283442).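 As to AC50: human H295R adrenal cells primed with 10 µM forskolin before dosing; progesterone secreted into medium by H295R cells measured by HPLC-MS/MS.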 The note with it: actives raise or lower the signal. In a few lines: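 Steps: seed H295R cells and let them adhere overnight; prime 48 h with 10 uM forskolin; dose with compound in DMSO at 0.1% final for 48 h; extract medium steroids with MTBE; measure progesterone by LC-MS/MS. MTT viability was run in the same wells.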

Read-out in experiment [2]: Tumor necrosis factor receptor superfamily member 6 (Homo sapiens) (UniProt P25445)
In words: LTEA_HepaRG_FAS: Life Technologies and Expression Analysis (LTEA) Assay for Fas cell surface death receptor (FAS) using HepaRG (AID 2283447). The note with it: mRNA level, 48 h; actives raise or lower the signal. In a few lines: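 Differentiated HepaRG cells in serum-free induction medium were exposed 48 h to 8 half-log concentrations up to 100 uM in 0.5% DMSO, in duplicate. FAS mRNA was measured by qRT-PCR normalised to ACTB, GAPDH and POLR2A; bidirectional fit versus DMSO.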

Read-out in experiment [3]: Fatty acid synthase (Homo sapiens) (UniProt P49327)
In words: LTEA_HepaRG_FASN: Life Technologies and Expression Analysis (LTEA) Assay for Fatty Acid Synthase (FASN) using HepaRG (AID 2283448).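 As to AC50: differentiated human HepaRG liver cells in serum-free induction medium.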 The note with it: mRNA level, 48 h; actives raise or lower the signal. In outline:
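HepaRG, 48 h exposure, 8-pt half-log series top 100 uM, 0.5% DMSO vehicle, duplicates. Readout: FASN transcript by Fluidigm qRT-PCR; housekeeping-normalized; bidirectional curve fit vs DMSO baseline.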

Read-out in experiment [4]: Cyclin D2 (CCND2), CCND2 (gene 894)
In words: LTEA_HepaRG_CCND2: Life Technologies and Expression Analysis (LTEA) Assay for Cyclin D2 (CCND2) using HepaRG (AID 2283449).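 Also: CCND2 transcript measured by TaqMan qRT-PCR and normalised to three housekeeping genes.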 As to conditions: mRNA level, 48 h; actives raise or lower the signal. In outline: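 HepaRG, 48 h dosing, 8-pt half-log curve from 100 uM, 0.5% DMSO; duplicate wells. Readout: CCND2 transcript by microfluidic qRT-PCR, housekeeping-normalised; bidirectional fit vs DMSO baseline.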

Read-out in experiment [5]: Cyclin Dependent Kinase Inhibitor 1A (CDKN1A), CDKN1A (gene 1026)
In words: LTEA_HepaRG_CDKN1A: Life Technologies and Expression Analysis (LTEA) Assay for Cyclin Dependent Kinase Inhibitor 1A (CDKN1A) using HepaRG (AID 2283450). The note with it: mRNA level, 48 h; actives raise or lower the signal. In a few lines: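 Read-out is CDKN1A mRNA by TaqMan qRT-PCR, normalized to three housekeeping genes and fitted in both directions against the DMSO baseline. Human HepaRG cells were treated 48 h with test chemicals up to 100 uM in half-log steps, 0.5% DMSO.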

Read-out in experiment [6]: Cyclin D1 (CCND1), CCND1 (gene 595)
In words: LTEA_HepaRG_CCND1: Life Technologies and Expression Analysis (LTEA) Assay for Cyclin D1 (CCND1) using HepaRG (AID 2283451). As to conditions: mRNA level, 48 h; actives raise or lower the signal. In a few lines:
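HepaRG plated 48 h, medium switched to serum-free induction medium, chemicals added in duplicate (top 100 uM, half-log steps, 0.5% DMSO) for 48 h, cells lysed, RNA measured by TaqMan qRT-PCR.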

Read-out in experiment [7]: catalase (CAT), CAT (gene 847)
In words: LTEA_HepaRG_CAT: Life Technologies and Expression Analysis (LTEA) Assay for catalase (CAT) using HepaRG (AID 2283452). As to conditions: mRNA level, 48 h; actives raise or lower the signal. In outline: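 HepaRG cells in serum-free induction medium, 0.5% DMSO vehicle, exposed 48 h in duplicate over 8 half-log concentrations from 100 uM. CAT mRNA measured by qRT-PCR, normalized to ACTB, GAPDH, POLR2A; bidirectional fit versus DMSO.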

Read-out in experiment [8]: Cytochrome P450 (CYP1A1), CYP1A1 (gene 1543)
In words: LTEA_HepaRG_CYP1A1: Life Technologies and Expression Analysis (LTEA) Assay for Cytochrome P450 (CYP1A1) using HepaRG (AID 2283454). As to conditions: mRNA level, 48 h; actives raise or lower the signal. In a few lines:
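HepaRG, 48 h post-plating switched to serum-free induction medium; 8-pt conc-response (top 100 uM, half-log, 0.5% DMSO), duplicates, 48 h. Lysis in RLT, TaqMan qRT-PCR for CYP1A1; gain or loss vs DMSO.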

Read-out in experiment [9]: growth arrest and DNA damage 45 (GADD45A), GADD45A (gene 1647)
In words: LTEA_HepaRG_GADD45A: Life Technologies and Expression Analysis (LTEA) Assay for growth arrest and DNA damage 45 (GADD45A) using HepaRG (AID 2283458). The note with it: mRNA level, 48 h; actives raise or lower the signal. In a few lines:
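HepaRG, 48 h exposure, 8 conc. (top 100 uM, half-log steps), 0.5% DMSO vehicle, duplicates. Read-out: qRT-PCR mRNA level, housekeeping-normalized (ACTB/GAPDH/POLR2A). Curves fit bidirectionally vs DMSO baseline.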

Read-out in experiment [10]: ABC Transporter (ABCB1), ABCB1 (gene 5243)
In words: LTEA_HepaRG_ABCB1: Life Technologies and Expression Analysis (LTEA) Assay for ABC Transporter (ABCB1) using HepaRG (AID 2283460). As to conditions: mRNA level, 48 h; actives raise or lower the signal. In a few lines: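 HepaRG, 48 h exposure, 8-pt half-log series from 100 uM, 0.5% DMSO vehicle, duplicates. Readout: ABCB1 transcript by Fluidigm TaqMan qRT-PCR, housekeeping-normalized; bidirectional curve fit vs DMSO baseline.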

Read-out in experiment [11]: ABC Transporter (ABCC3), ABCC3 (gene 8714)
In words: LTEA_HepaRG_ABCC3: Life Technologies and Expression Analysis (LTEA) Assay for ABC Transporter (ABCC3) using HepaRG (AID 2283462). The note with it: mRNA level, 48 h; actives raise or lower the signal. In a few lines: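 Human HepaRG, 48 h dosing, 8-pt half-log series from 100 uM, 0.5% DMSO vehicle, duplicates. ABCC3 mRNA by TaqMan qRT-PCR, housekeeping-normalized; bidirectional curve fit vs DMSO.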

Read-out in experiment [12]: ABC Transporter (ABCB11), ABCB11 (gene 8647)
In words: LTEA_HepaRG_ABCB11: Life Technologies and Expression Analysis (LTEA) Assay for ABC Transporter (ABCB11) using HepaRG (AID 2283463). The note with it: mRNA level, 48 h; actives raise or lower the signal. In a few lines:
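HepaRG, 48 h exposure, 8-pt half-log CRC top 100 uM, 0.5% DMSO vehicle, duplicates. Readout: TaqMan qRT-PCR of ABCB11 mRNA, housekeeping-normalized (ACTB/GAPDH/POLR2A). Bidirectional fit vs DMSO baseline.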

Read-out in experiment [13]: ABC Transporter (ABCC2), ABCC2 (gene 1244)
In words: LTEA_HepaRG_ABCC2: Life Technologies and Expression Analysis (LTEA) Assay for ABC Transporter (ABCC2) using HepaRG (AID 2283464). The note with it: mRNA level, 48 h; actives raise or lower the signal. In a few lines: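 HepaRG, 48 h post-plating; serum-free induction medium; cpd 8-pt, 100 uM top, half-log, 0.5% DMSO, duplicate, 48 h. Readout: ABCC2 mRNA by qRT-PCR, norm. ACTB/GAPDH/POLR2A. Bidirectional fit vs DMSO baseline.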

Read-out in experiment [14]: Broad substrate specificity ATP-binding cassette transporter ABCG2 (Homo sapiens) (UniProt Q9UNQ0)
In words: LTEA_HepaRG_ABCG2: Life Technologies and Expression Analysis (LTEA) Assay for ABC Transporter (ABCG2) using HepaRG (AID 2283465). The note with it: mRNA level, 48 h; actives raise or lower the signal. In outline:
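HepaRG, 48 h exposure, 8-pt half-log series from 100 uM, 0.5% DMSO vehicle, duplicates. Readout: ABCG2 transcript by qRT-PCR (Fluidigm array), housekeeping-normalized; bidirectional curve fit relative to DMSO baseline.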

Read-out in experiment [15]: CFLAR gene, CFLAR (gene 8837)
In words: LTEA_HepaRG_CFLAR: Life Technologies and Expression Analysis (LTEA) Assay for CFLAR gene using HepaRG (AID 2283455). As to conditions: mRNA level, 48 h; actives raise or lower the signal. In a few lines: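 qRT-PCR read-out (Fluidigm/TaqMan) of CFLAR mRNA, normalized to three housekeeping genes, in differentiated human HepaRG cells after 48 h chemical exposure; 8-point half-log series from 100 uM in 0.5% DMSO; bidirectional curve fitting versus DMSO.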

Read-out in experiment [16]: Forkhead box O1 (FOXO1), FOXO1 (gene 2308)
In words: LTEA_HepaRG_FOXO1: Life Technologies and Expression Analysis (LTEA) Assay for Forkhead box O1 (FOXO1) using HepaRG (AID 2283456). The note with it: mRNA level, 48 h; actives raise or lower the signal. In outline: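 HepaRG, 48 h exposure, 8-pt half-log series from 100 uM in 0.5% DMSO, duplicates; Fluidigm qRT-PCR mRNA, housekeeping-normalised; bidirectional fit vs DMSO baseline.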

Read-out in experiment [17]: Forkhead box O3 (FOXO3), FOXO3 (gene 2309)
In words: LTEA_HepaRG_FOXO3: Life Technologies and Expression Analysis (LTEA) Assay for Forkhead box O3 (FOXO3) using HepaRG (AID 2283459). The note with it: mRNA level, 48 h; actives raise or lower the signal. In outline:
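qRT-PCR readout of FOXO3 transcript, normalized to three housekeeping genes (ACTB, GAPDH, POLR2A); gain or loss fitted against 0.5% DMSO vehicle. HepaRG cells, 48 h chemical exposure, 8-point half-log series, top 100 uM.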

Read-out in experiment [18]: growth arrest and DNA damage 45 (GADD45B), GADD45B (gene 4616)
In words: LTEA_HepaRG_GADD45B: Life Technologies and Expression Analysis (LTEA) Assay for growth arrest and DNA damage 45 (GADD45B) using HepaRG (AID 2283461). The note with it: mRNA level, 48 h; actives raise or lower the signal. In outline: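 HepaRG, ~100,000 cells/well, 48 h plating; serum-free induction medium; cpd 100 uM top, half-log x8, 0.5% DMSO, duplicate, 48 h; lysis in RLT, RNA isolation, qRT-PCR; norm ACTB/GAPDH/POLR2A; bidirectional fit vs DMSO.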

Activity calls are given as the source filed them. The calls were made as follows: active = hit-call score of the fitted dose curve at least 0.9, where 1 is the maximum; inactive = score below 0.9.

Chain of Fatty acid synthase (Homo sapiens) (P49327 whole entry, looked up): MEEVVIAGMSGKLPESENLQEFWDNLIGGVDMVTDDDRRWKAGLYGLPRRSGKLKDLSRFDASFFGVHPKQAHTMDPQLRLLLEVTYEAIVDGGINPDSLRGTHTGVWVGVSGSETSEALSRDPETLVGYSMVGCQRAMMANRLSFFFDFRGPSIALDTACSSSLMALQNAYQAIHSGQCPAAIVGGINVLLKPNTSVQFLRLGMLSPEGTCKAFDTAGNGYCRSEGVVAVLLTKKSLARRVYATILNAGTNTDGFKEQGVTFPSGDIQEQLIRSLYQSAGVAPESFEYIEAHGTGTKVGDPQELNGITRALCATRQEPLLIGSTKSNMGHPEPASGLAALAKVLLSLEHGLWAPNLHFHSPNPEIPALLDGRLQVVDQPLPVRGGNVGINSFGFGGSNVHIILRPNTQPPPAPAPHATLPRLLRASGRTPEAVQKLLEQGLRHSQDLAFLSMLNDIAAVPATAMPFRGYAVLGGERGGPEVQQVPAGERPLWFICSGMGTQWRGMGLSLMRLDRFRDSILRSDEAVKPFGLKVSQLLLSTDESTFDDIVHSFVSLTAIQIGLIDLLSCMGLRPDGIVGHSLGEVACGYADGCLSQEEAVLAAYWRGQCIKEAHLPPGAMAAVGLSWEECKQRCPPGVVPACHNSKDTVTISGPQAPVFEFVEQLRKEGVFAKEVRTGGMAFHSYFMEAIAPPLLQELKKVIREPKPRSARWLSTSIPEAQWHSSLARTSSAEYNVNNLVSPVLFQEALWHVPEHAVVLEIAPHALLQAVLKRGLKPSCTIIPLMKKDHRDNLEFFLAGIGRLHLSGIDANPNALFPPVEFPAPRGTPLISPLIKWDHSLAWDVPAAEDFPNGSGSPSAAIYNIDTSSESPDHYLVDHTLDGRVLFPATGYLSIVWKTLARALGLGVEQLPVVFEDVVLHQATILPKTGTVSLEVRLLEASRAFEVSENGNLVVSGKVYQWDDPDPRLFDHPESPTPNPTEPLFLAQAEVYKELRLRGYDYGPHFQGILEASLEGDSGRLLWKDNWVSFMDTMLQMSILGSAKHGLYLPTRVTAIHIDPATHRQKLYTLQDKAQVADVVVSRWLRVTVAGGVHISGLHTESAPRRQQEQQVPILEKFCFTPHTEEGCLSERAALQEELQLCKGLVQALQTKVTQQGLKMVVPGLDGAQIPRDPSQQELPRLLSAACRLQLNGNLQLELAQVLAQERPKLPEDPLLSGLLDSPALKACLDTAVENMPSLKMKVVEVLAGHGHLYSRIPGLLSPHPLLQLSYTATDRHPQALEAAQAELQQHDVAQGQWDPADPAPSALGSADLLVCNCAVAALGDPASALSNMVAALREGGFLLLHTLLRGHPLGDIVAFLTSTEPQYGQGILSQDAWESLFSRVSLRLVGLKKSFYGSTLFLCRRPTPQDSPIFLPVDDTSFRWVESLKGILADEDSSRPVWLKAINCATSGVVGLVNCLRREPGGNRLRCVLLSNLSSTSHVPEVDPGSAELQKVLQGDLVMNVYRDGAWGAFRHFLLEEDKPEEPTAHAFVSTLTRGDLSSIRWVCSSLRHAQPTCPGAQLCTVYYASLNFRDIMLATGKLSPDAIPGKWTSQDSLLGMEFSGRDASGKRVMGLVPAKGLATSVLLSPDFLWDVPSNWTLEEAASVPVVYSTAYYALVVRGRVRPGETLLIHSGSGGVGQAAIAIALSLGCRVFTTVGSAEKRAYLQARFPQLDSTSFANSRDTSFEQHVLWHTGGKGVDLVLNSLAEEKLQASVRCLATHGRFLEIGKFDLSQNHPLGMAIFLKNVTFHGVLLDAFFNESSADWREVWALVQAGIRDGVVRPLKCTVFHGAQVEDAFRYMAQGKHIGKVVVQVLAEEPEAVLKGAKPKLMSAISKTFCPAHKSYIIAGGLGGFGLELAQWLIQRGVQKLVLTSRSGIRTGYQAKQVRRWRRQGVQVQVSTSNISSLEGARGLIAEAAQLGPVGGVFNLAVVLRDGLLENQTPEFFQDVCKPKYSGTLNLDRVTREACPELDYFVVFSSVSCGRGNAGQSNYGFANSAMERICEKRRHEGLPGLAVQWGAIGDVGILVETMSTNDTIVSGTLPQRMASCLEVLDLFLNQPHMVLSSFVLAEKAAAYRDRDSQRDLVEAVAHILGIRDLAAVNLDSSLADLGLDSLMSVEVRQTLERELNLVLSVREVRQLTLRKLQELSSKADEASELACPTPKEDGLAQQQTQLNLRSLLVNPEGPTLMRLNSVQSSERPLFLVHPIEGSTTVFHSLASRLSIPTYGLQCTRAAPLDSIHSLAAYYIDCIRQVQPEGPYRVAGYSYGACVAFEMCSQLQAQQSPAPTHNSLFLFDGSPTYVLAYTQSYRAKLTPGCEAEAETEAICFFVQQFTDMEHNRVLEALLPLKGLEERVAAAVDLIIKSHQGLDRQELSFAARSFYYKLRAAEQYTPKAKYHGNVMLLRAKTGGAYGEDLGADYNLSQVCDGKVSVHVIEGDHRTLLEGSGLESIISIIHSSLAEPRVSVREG
Chain of Broad substrate specificity ATP-binding cassette transporter ABCG2 (Homo sapiens) (Q9UNQ0 whole entry, looked up): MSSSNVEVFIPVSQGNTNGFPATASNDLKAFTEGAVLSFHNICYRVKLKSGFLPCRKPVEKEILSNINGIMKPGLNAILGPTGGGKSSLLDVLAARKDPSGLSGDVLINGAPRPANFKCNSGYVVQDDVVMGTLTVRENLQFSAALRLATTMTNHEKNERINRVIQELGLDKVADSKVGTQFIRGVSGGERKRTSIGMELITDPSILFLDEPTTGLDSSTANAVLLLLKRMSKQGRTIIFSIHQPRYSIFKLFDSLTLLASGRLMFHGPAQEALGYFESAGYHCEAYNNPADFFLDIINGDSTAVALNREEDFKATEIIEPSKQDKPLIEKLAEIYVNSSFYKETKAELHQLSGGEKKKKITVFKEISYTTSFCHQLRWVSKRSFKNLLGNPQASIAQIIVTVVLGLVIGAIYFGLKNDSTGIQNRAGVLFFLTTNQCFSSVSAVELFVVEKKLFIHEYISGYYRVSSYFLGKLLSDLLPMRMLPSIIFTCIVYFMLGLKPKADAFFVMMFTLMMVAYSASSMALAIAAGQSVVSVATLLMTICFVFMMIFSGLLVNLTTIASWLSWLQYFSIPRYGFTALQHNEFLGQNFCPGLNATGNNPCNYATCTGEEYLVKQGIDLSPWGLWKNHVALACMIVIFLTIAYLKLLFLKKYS

As for `Cc1nc(N(C)C)nc(OC(=O)N(C)C)c1C`, the outcome in experiment [1], in experiment [2], in experiment [3], in experiment [4], in experiment [5] and in experiment [6] was inactive. The result in [7], in experiment [9], in experiment [11], in [12], in experiment [13] and in experiment [14] was inactive. In addition, the AC50 – broadly, the midpoint of the concentration-response curve, whichever way the signal moves – in experiment [8] is 34.3 µM (active); in experiment [10] it was 9.92 µM (active).
Turning to `N#CN=C1SCCN1Cc1ccc(Cl)nc1`, the compound was called inactive in experiment [1], in experiment [2], in experiment [3], in experiment [4], in [5] and in experiment [6]. In addition, the result in experiment [7], in [8], in experiment [15], in [16], in experiment [9] and in experiment [17] was inactive. In addition, the compound was classed as inactive in [18], in experiment [11], in experiment [12], in experiment [13] and in [14].
`COc1cc(Cl)c(OC)cc1Cl`: the outcome in [1], in experiment [2], in experiment [3], in [4], in [5] and in [6] was inactive. Further, the call in experiment [7], in [16], in experiment [9], in [17], in [10] and in [11] was inactive. The result in [12] and in experiment [14] was inactive. Besides, the AC50 in experiment [8] is 27.9 µM (active).
Take `CCOP(=S)(OCC)Oc1nc(Cl)n(C(C)C)n1`: the AC50 in [1] is 61.8 µM (active); in experiment [3] it was 30.5 µM (active); in experiment [8] it was 9.25 µM (active); in [11], 50 µM (active); in experiment [12] it was 1.64 µM (active). In addition, the call in experiment [2], in experiment [4], in experiment [5], in experiment [6], in experiment [7] and in experiment [9] was inactive. Also, the compound was called inactive in experiment [17] and in experiment [14].
For `CCCC(=NOCC)C1=C(O)CC(CC(C)SCC)CC1=O` (centres undefined), the compound was called inactive in experiment [1], in experiment [2], in [3], in experiment [4], in experiment [5] and in experiment [6]. Besides, the compound was called inactive in [7], in experiment [15], in experiment [9], in experiment [17], in experiment [10] and in experiment [11]. For the same compound, the call in experiment [12] and in experiment [14] was inactive. In experiment [8], the AC50 is 73.9 µM (active).
